The values below come from PubChem BioAssay.

Each structure is given as a SMILES string. Values joined by “and” are separate entries in the source; they are usually repeats but may differ in a detail not shown here. Equal entries are not always repeated. Active and inactive are the calls of the source.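 Rule for the calls, unless noted: active = thallium flux through the channel raised or lowered by more than 3 SD from vehicle-only wells, actives on both sides; inactive = the rest.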

A short description of experiment [1]: polyglutamine-triggered caspase-3 activation inhibitors, cell-based (AID 1583). The conditions noted are these: polyglutamine-induced caspase-3 activation, cell assay; stronger effect = higher value;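 tested at 10 µM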.
Experiment [2] in a line: suppressors of polyQ aggregation in yeast, 75Q-TubU reporter (AID 1593). The note with it: Yeast 75Q polyglutamine aggregation reporter.
A short description of experiment [3]: inhibitors of mitochondrial cytochrome c release, biochemical, purified mitochondria (AID 1603).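 Note: mouse liver mitochondria challenged with calcium chloride; signal normalized to the plate average as 100%.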 The note with it: stronger effect = lower value.
Experiment [4] can be described thus: inhibitors of polyQ protein aggregation (AID 1604). The conditions noted are these: polyglutamine-induced protein aggregation inhibition assay; stronger effect = higher value; tested at 2.5 µM.
Experiment [5] in a line: enhancers of glutamate uptake in motor neurons, MN-1 cell line (AID 1612).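 Note: tested at 1 µM final; 0% = mean of DMSO vehicle wells on each plate; positive means more glutamate uptake than control and negative means less.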 The conditions noted are these: MN-1 motor neuron cells, stronger effect = higher value.
The nature of experiment [6]: Cy5 fluorescence interference with SSB-bound oligo, artefact control for HCV NS3 helicase inhibitor project, biochemical, NIH Clinical Collection, E. coli SSB (AID 743268; call rule not given here).
In experiment [7] the test system is Hepatitis C virus NS3 helicase. The experiment in a line: HCV NS3 helicase inhibitors, primary screen, biochemical, fluorescence polarization, NIH Clinical Collection (AID 743270; call rule not given here). The note with it: NS3 helicase binding to Cy5-dT15 DNA, stronger effect = higher value, concentration not given here. In general terms: Polarisation of emitted light reports the rotation of a fluorescent probe.

Experiment [8] has as its target Single-stranded DNA-binding protein (Escherichia coli (strain K12)) (UniProt P0AGE0). Nature of the experiment: E. coli SSB displacement from DNA, counter-screen for HCV NS3 helicase inhibitor project, biochemical, fluorescence polarization, NIH Clinical Collection (AID 743271; in the data active = inhibition above about 28%). The conditions noted are these: stronger effect = higher value, concentration not given here. A general note: Counterscreens check selectivity or assay interference.

The nature of experiment [9]: fluorescence interference in NS3h assay format, artefact control for HCV NS3 helicase inhibitor project, biochemical, NIH Clinical Collection (AID 743272; call rule not given here;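 note: HCV NS3 helicase with a Cy5 labelled single stranded DNA probe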). The note with it: fluorescence interference counterscreen, stronger effect = lower value.
The nature of experiment [10]: viability rescue of complex I mutant cybrids, primary screen, cell-based, galactose medium, ATP luminescence (AID 1645843;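 active = z-score of at least 1.8 in each of two replicates, scored against plate mean and spread of sample wells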;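 note: positive z means more ATP and so rescue of galactose-driven cybrid death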). The note with it: complex I mutant cybrid cells, 72 h, stronger effect = higher value.
Experiment [11] deals with F380Y/beta4. Nature of the experiment: modulators of BK channel variants, profiling panel, selectivity assay, cell-based, U2OS BacMam, thallium flux, beta subunits (AID 1259406).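 Note: initial slope of Thallos dye fluorescence rise after thallium is added; log ratio against the mean of 0.3% DMSO vehicle wells on the same plate.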 The note with it: at 30 µM.
Experiment [12] deals with Calcium-activated potassium channel subunit alpha-1 (Homo sapiens) + Leucine-rich repeat-containing protein 26 (Homo sapiens) (UniProt Q12791+Q2I0M4). The experiment is described as above. The conditions noted are these: F380Y/Slo1WT/gamma1, at 30 µM.
Chain of Calcium-activated potassium channel subunit alpha-1 (Homo sapiens) + Leucine-rich repeat-containing protein 26 (Homo sapiens) (Q2I0M4 whole entry, looked up, one chain of several): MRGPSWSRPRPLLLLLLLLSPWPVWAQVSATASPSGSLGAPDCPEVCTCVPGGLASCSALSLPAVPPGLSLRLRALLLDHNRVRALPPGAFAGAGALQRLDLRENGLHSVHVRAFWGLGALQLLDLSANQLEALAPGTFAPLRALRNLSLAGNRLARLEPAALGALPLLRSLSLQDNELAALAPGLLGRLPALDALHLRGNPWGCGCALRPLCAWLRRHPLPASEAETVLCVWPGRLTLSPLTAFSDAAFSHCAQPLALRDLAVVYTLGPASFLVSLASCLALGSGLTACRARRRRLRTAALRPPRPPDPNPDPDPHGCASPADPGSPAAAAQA
The test system of experiment [13] is R275C. Described as above. The conditions noted are these: at 30 µM.
For experiment [14], the system named is R275C/beta1. Described as above. The conditions noted are these: at 30 µM.
Experiment [15] has as its system R275C/beta2Delta. The description is as above. The note with it: at 30 µM.
In experiment [16] the test system is R275C/beta4. Described as above. The conditions noted are these: at 30 µM.
Experiment [17] deals with R275C/Slo1WT/beta2. The description is as above. The conditions noted are these: at 30 µM.
Experiment [18] can be described thus: LFS_MB_P medulloblastoma growth inhibition, cell-based, chromothripsis tumors, cisplatin or BGB combos (AID 1671449; in the data active = inhibition above about 80%;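 note: cells exposed for 96 hours; 0% = vehicle DMSO and 100% = killing by high DMSO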). The conditions noted are these: LFS_MB_P medulloblastoma cells.
Experiment [19] in a line: HDN33 neuroblastoma growth inhibition, cell-based, chromothripsis tumors, cisplatin or BGB combos (AID 1671450; in the data active = inhibition above about 80%;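 note: cells exposed to compound for four days; 0% = vehicle DMSO and 100% = cell killing by high DMSO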). The note with it: HDN33 neuroblastoma cells, stronger effect = higher value.
Experiment [20] can be described thus: HTB85 osteosarcoma cell growth inhibition, synergistic combos for chromothripsis tumors, BGB or cisplatin IC20 combos (AID 1671453; in the data active = inhibition above about 80%;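 note: cells exposed for 96 hours before readout; 0% = vehicle DMSO and 100% = high DMSO killing control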). The conditions noted are these: HTB85 osteosarcoma cells, drug combinations, stronger effect = higher value.

The inhibition is the change of the read-out against control, counted positive when it falls.

In the case of `Cc1ccc(C)c(OCCCC(C)(C)C(=O)O)c1`, the figures for the inhibition in [1], in [7] and in [8] were 5.02%, 0.45% (inactive) and 1.05% (inactive), respectively. The same molecule came in with a score in experiment [2] of -0.33. Further, the cytochrome c release ratio in experiment [3] worked out at 0.86. In experiment [4], this molecule had an inhibition of aggregation of 39.4%. The glutamate uptake change in experiment [5] turned out to be 0.82%. The fluorescence ratio in [6] was 1.06 (inactive); in [9], 0.96 (inactive). In experiment [10], the z-score is 0.125 (inactive) and 0.18 (inactive). For the same molecule, the log fold change Tl+ flux in [11] was 0.0166 (inactive); in experiment [12] it was 0.0687 (inactive); in experiment [13], 0.0109 (inactive); in experiment [14], 0.0657 (inactive); in experiment [15], 0.0312 (inactive); in experiment [16] it was -0.0122 (inactive). Moreover, in experiment [17], the log fold change Tl+ flux was 0.088 (inactive).

As to `N[C@@H](C(=O)N[C@@H]1C(=O)N2C(C(=O)O)=C(Cl)CS[C@H]12)c1ccccc1`, the fluorescence ratio in [6] was 0.95 (inactive); in experiment [9] it was 0.91 (inactive). Also, the values for the inhibition in experiment [7] and in [8] were -4.59% (inactive) and 1.97% (inactive), respectively. The log fold change Tl+ flux in experiment [11] was -0.0331 (inactive); in experiment [12], -0.07 (inactive); in experiment [13], 0.0278 (inactive); in experiment [14] it was 0.0103 (inactive); in experiment [15] it was 0.0124 (inactive); in [16], -0.0176 (inactive). Besides, the log fold change Tl+ flux in experiment [17] was -0.0279 (inactive).

As to `CCn1cc(C(=O)O)c(=O)c2cc(F)c(N3CCN(C)CC3)cc21`, the z-score in experiment [10] is 0.7 (inactive) and 0.275 (inactive). Further, the inhibition is -3.22% (inactive) and -29% (inactive) in experiment [18] (at 0.5 µM, stronger effect = higher value); 13.2% and 24% in experiment [18] (measured here: combination with BGB IC20, at 0.005 µM); -32.6% and 8.85% in experiment [18] (measured here: combination with BGB IC40, at 0.005 µM); 12.2% and 6.61% in experiment [18] (measured here: combination with BGB IC40, at 0.05 µM); -21.7% and -50.8% in experiment [18] (measured here: combination with cisplatin, at 0.5 µM, stronger effect = higher value); -2.03% and -14% in experiment [18] (measured here: combination with cisplatin, at 5 µM, stronger effect = higher value). The inhibition was -18.6% and 9.99% in experiment [19] (BGB combo, at 5 µM); -25.3% (inactive) and 3.48% (inactive) in [19] (at 0.5 µM); -42% and 24.3% in experiment [19] (cisplatin combo, at 5 µM); -16.6% and 0.157% in experiment [19] (measured here: with BGB IC20 combination, at 0.5 µM); -28.5% and 3.55% in experiment [19] (measured here: with cisplatin IC20 combination, at 0.5 µM); -19.9% and 6.42% in experiment [19] (single agent, at 5 µM). Also, the inhibition is -24.6% (inactive) and 0.8% (inactive) in [20] (at 0.5 µM); -39.2% and 13.3% in experiment [20] (measured here: with BGB IC20, at 0.5 µM); -22.1% and 10.1% in [20] (measured here: with BGB IC20, at 5 µM); -19.7% and -20.6% in experiment [20] (measured here: with cisplatin IC20, at 0.5 µM); -28.4% and -20.4% in experiment [20] (measured here: with cisplatin IC20, at 5 µM); -27.1% and 2.1% in experiment [20] (single agent, at 5 µM). In addition, the log fold change Tl+ flux is 0.0266 (inactive) in experiment [11]; -0.0628 (inactive) in [12]; -0.0565 (inactive) in experiment [13]; 0.0145 (inactive) in [14]; -0.0279 (inactive) in [15]; 0.00214 (inactive) in experiment [16]. In addition, the log fold change Tl+ flux in experiment [17] was 0.067 (inactive).

`Cc1onc(-c2c(Cl)cccc2Cl)c1C(=O)N[C@@H]1C(=O)N2[C@@H]1SC(C)(C)[C@@H]2C(=O)O`: the results for the inhibition in [1], in [7] and in experiment [8] were 12.4%, -2.27% (inactive) and -0.48% (inactive), respectively. Besides, the score in experiment [2] is 1.26. The cytochrome c release ratio in experiment [3] came out at 1.34. The inhibition of aggregation in experiment [4] was 56.3%. Besides, in [5], the glutamate uptake change was -10.2%. Also, the fluorescence ratio in [6] is 0.97 (inactive); in experiment [9], 1.03 (inactive). Besides, the z-score in experiment [10] is 0.54 (inactive). The log fold change Tl+ flux is 0.00974 (inactive) in [11]; 0.0705 (inactive) in experiment [12]; -0.0255 (inactive) in experiment [13]; 4.8e-05 (inactive) in experiment [14]; 0.00693 (inactive) in experiment [15]; -0.0254 (inactive) in experiment [16]. Also, the log fold change Tl+ flux in experiment [17] is -0.0106 (inactive).

`Nc1ncn([C@@H]2O[C@H](CO)[C@@H](O)[C@H]2O)c(=O)n1`: the inhibition in [1] was -3.83%; in [7], 1.36% (inactive); in [8], 4.86% (inactive). This molecule also had a score in experiment [2] of 1.31. For the same molecule, in experiment [3], the cytochrome c release ratio is 1.03. The same molecule returned an inhibition of aggregation in experiment [4] of 38.1%. Moreover, in experiment [5], the glutamate uptake change was found to be 3.18%. Besides, the fluorescence ratio in [6] is 1.02 (inactive); in [9] it was 1.04 (inactive). The z-score in [10] was -1.16 (inactive) and -0.05 (inactive). In addition, the log fold change Tl+ flux in experiment [11] is -0.0152 (inactive); in experiment [12] it was 0.00381 (inactive); in experiment [13] it was 0.0227 (inactive); in experiment [14] it was 0.00104 (inactive); in experiment [15], 0.0218 (inactive); in [16] it was 0.000291 (inactive). In addition, in [17], the log fold change Tl+ flux was -0.00199 (inactive).
